From PubChem BioAssay AID743192 (National Center for Advancing Translational Sciences (NCATS), 2013) come the findings set out here.

The structures appear in SMILES notation. Active and inactive are the calls of the source. Calls follow the shape of the dose curve; as a rule, active = well fitted curve in the direction sought with a large enough effect; inactive = no such curve, though single readings can be large or run the other way.

Chain of L-lactate dehydrogenase B chain (Homo sapiens) (P07195 whole entry, looked up): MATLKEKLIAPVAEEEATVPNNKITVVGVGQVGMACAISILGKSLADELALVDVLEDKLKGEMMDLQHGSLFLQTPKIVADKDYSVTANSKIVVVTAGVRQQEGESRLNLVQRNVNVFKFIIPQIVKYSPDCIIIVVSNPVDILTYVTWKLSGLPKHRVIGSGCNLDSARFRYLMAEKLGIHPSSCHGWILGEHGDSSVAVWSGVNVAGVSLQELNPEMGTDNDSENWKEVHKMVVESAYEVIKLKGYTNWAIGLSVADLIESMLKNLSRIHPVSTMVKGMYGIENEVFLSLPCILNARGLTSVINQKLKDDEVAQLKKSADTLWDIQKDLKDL

The target in the test is L-lactate dehydrogenase B chain (Homo sapiens) (UniProt P07195). The experiment in a line: Extended Characterization of HPGD Inhibitors: Counterscreen Against LDHB. The conditions noted are these: LDHB enzyme, diaphorase/resazurin coupled fluorescence; series mostly up to 114 µM; activity, negative = inhibition: at the top concentration. From the text:
The central role of HPGD is to inactivate prostaglandins such as prostaglandin E2 (PGE2) or prostaglandin D2 (PGD2). These prostaglandins are involved in a number of processes, including inflammation, differentiation, and cellular signaling, which makes HPGD an important target for pharmacological intervention. A number of prostaglandins of particular biological interest have been identified as substrates of HPGD. […] Over-production of PGE2 has been reported to promote tumor-associated neovascularization, cell proliferation, and tumor growth. […] In order to further characterize the compounds, we ran them against an LDHB counterscreen. LDHA converts pyruvate to lactate while regenerating NAD+ from NADH. LDHA enzymatic activity is then coupled to the activity of diaphorase, which reversibly catalyzes the reaction of NAD+ to NADH while simultaneously reducing resazurin to the fluorescent resorufin. This change in fluorescence signal (excitation 544 nm; emission, 590 nm) was monitored using the ViewLux CCD imager (Perkin Elmer). Data were normalized against no enzyme control wells and no compound control wells. NIH Chemical Genomics Center [NCGC] NIH Molecular Libraries Probe Centers Network [MLPCN] MLPCN Grant: MH084681 Assay Submitter (PI): Structural Genomics Consortium
3 uL of LDHB enzyme in assay buffer are added to plate before 23 nL of compound/control are pinned into the solution. After a 15 min incubation, 1 uL of NADH (60 uM final) and sodium pyruvate (160 uM final) are added, incubated at 8 min at RT before another 1 uL of Diaphorase / Resazurin is added. The plate is read on the ViewLux after a 10 min RT incubation
On the technique in general: Counterscreens check selectivity or assay interference.
For the molecule `Cc1cc(-c2nnc3n2CCCCC3)c(C)n1-c1cccc(C(F)(F)F)c1`, the “activity, negative = inhibition” value was 4.68% (inactive).

Turning to `COc1ccc(-n2cnc3cc(C(=O)N4CCCCC4)ccc32)cc1`, the “activity, negative = inhibition” value was 5.92% (inactive).

Take `O=C(c1ccc2c(c1)ncn2-c1cccc(C(F)(F)F)c1)N1CCCCC1`: the “activity, negative = inhibition” value is 5.8% (inactive).

For the molecule `Cc1cc(-c2nnc3n2CCCCC3)c(C)n1-c1cccc(Cl)c1`, the “activity, negative = inhibition” value was 1.42% (inactive).

Regarding `Cc1cc(-c2nnc3n2CCCCC3)c(C)n1-c1ccc(Cl)c(Cl)c1`, the “activity, negative = inhibition” value was 11% (inactive).

As for `Cc1ccc(-n2c(C)cc(-c3nnc4n3CCCCC4)c2C)cc1`, the “activity, negative = inhibition” value was 7.15% (inactive).

Consider `Cc1cc(-c2nnc3n2CCCCC3)c(C)n1-c1cccc(C#N)c1`, for which the “activity, negative = inhibition” value is 0.167% (inactive).

Take `O=C(c1ccc2c(c1)ncn2-c1cccc(Cl)c1)N1CCCCC1`: the “activity, negative = inhibition” value was 11.5% (inactive).

Regarding `Cc1cccc(-n2cnc3cc(C(=O)N4CCCC(C)(C)C4)ccc32)c1`, the “activity, negative = inhibition” value was -0.0782% (inactive).

On to `Cc1cccc(-n2cnc3cc(C(=O)N4CCCC(C(F)(F)F)C4)ccc32)c1` (stereo not given), for which the “activity, negative = inhibition” value was 3.07% (inactive).
